SMILES strings stand for the structures. Results filed as inconclusive are left out. Active and inactive are the calls of the source. The calls were made as follows: active = hit-call score of the fitted dose curve at least 0.9, where 1 is the maximum; inconclusive = response in the unintended direction; inactive = score below 0.9.

Results on 19 compounds are retold here after PubChem BioAssay (EPA / NIEHS).

The target of assay [1] is mouse Cholecystokinin, CCK1 Receptor (CCKA), Cckar (gene 12425) (UniProt O08786). The experiment in a line: NVS_GPCR_mCCKAPeripheral: NovaScreen (NVS) G Protein-Coupled Receptor Assay for mouse Cholecystokinin, CCK1 Receptor (CCKA) (AID 2283285). An outline of the steps:
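Radioligand competitive displacement on mouse pancreatic membranes, 2 h incubation; filter-based scintillation counting, loss of signal versus DMSO. Single-concentration screen at 25 uM in duplicate, actives retested in concentration-response up to 50 uM.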

Assay [2] concerns 5-hydroxytryptamine receptor 2C (pig). The experiment in a line: NVS_GPCR_p5HT2C: NovaScreen (NVS) G Protein-Coupled Receptor Assay for pig Serotonin, 5-Hydroxytryptamine Receptor 2C (5HT2C) (AID 2283288). The gist of the method:
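Pig choroid plexus membranes; radioligand competitive binding, filter-based scintillation counting, read 1 h after dosing. Primary screen in duplicate at 25 uM; actives then run as concentration series; loss of signal versus DMSO baseline.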

Assay [3] has as its target human Purinergic Receptor P2Y, P2RY1 (gene 5028) (UniProt P47900). The experiment in a line: NVS_GPCR_hPY2: NovaScreen (NVS) G Protein-Coupled Receptor Assay for human Purinergic Receptor P2Y (AID 2283281). An outline of the steps: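 Cell-free radioligand binding using U937-derived protein, 1 h after dosing, filter-based scintillation counting. Screened in duplicate at 25 uM; actives rerun as concentration-response up to 50 uM; loss of signal versus DMSO.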

The target of assay [4] is rat Adrenergic, Alpha 1, Non-selective Receptor (Adra1), Adra1a (gene 29412) (UniProt P43140). The experiment in a line: NVS_GPCR_rAdra1_NonSelective: NovaScreen (NVS) G Protein-Coupled Receptor Assay for rat Adrenergic, Alpha 1, Non-selective Receptor (Adra1) (AID 2283289). An outline of the steps: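 Rat forebrain membranes; radioligand displacement read by filter-based scintillation counting 1 h after dosing. Primary screen in duplicate at 25 uM; hits (e.g. ≥30% inhibition) rerun as concentration–response to 50 uM max. Fitted versus DMSO.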
rat Adrenergic, Alpha 1, Non-selective Receptor (Adra1), Adra1a (gene 29412), sequence (P43140 whole entry, looked up): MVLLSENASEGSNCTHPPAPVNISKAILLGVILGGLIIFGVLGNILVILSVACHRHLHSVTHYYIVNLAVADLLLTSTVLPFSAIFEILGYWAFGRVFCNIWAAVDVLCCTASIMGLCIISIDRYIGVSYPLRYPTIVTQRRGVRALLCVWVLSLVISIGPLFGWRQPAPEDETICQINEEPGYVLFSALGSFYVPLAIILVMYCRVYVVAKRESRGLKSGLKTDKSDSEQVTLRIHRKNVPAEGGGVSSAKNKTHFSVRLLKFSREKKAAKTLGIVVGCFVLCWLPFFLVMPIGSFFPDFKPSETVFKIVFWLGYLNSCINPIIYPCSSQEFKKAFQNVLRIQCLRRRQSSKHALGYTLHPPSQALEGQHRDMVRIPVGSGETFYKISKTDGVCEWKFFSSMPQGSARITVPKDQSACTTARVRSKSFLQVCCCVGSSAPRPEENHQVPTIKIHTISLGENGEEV

The target in assay [5] is rat Serotonin, 5-Hydroxytryptamine Receptor 1 (5HT1), Non-Selective Binding, Htr1a (gene 24473) (UniProt P19327). The experiment in a line: NVS_GPCR_r5HT1_NonSelective: NovaScreen (NVS) G Protein-Coupled Receptor Assay for rat Serotonin, 5-Hydroxytryptamine Receptor 1 (5HT1), Non-Selective Binding (AID 2283286). The gist of the method: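 Rat cortical membranes, radioligand displacement, 1 h incubation, read by filter scintillation. Primary screen in duplicate at 25 uM. Hits (e.g. ≥30% inhibition) went to concentration-response up to 50 uM, fitted as loss of binding versus DMSO.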
rat Serotonin, 5-Hydroxytryptamine Receptor 1 (5HT1), Non-Selective Binding, Htr1a (gene 24473), sequence (P19327 whole entry, looked up): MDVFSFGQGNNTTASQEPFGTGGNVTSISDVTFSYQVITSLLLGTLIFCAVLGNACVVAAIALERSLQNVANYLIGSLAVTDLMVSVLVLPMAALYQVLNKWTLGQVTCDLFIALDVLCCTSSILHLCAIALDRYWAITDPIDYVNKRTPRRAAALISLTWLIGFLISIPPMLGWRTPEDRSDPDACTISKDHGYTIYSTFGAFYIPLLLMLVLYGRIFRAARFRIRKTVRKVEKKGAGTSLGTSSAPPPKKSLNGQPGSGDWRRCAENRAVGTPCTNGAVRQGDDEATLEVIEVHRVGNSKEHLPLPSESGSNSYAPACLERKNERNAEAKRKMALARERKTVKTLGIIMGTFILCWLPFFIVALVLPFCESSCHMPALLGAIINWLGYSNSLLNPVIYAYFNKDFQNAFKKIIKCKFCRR

The target in assay [6] is human Opioid Receptor Delta 1 (Opiate D1), OPRD1 (gene 4985) (UniProt P41143). The experiment in a line: NVS_GPCR_hOpiate_D1: NovaScreen (NVS) G Protein-Coupled Receptor Assay for human Opioid Receptor Delta 1 (Opiate D1) (AID 2283280). An outline of the steps:
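Radioligand displacement on membranes from CHO cells expressing the receptor, read by filter scintillation counting 1 h after dosing. Duplicate single-point screen at 25 uM, then concentration series for actives; loss of signal versus DMSO.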

Assay [7] addresses human Vasopressin 1A Receptor (V1A), AVPR1A (gene 552) (UniProt P37288). The experiment in a line: NVS_GPCR_hV1A: NovaScreen (NVS) G Protein-Coupled Receptor Assay for human Vasopressin 1A Receptor (V1A) (AID 2283284). An outline of the steps:
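Cell-free radioligand displacement on human platelet preparations, 1.5 h incubation, filter-based scintillation counting. Chemicals first tested in duplicate at 25 uM; actives then run in concentration-response up to 50 uM, loss of signal fitted against DMSO.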

The target in assay [8] is human Thromboxane A2 Receptor (TXA2), TBXA2R (gene 6915) (UniProt P21731). The experiment in a line: NVS_GPCR_hTXA2: NovaScreen (NVS) G Protein-Coupled Receptor Assay for human Thromboxane A2 Receptor (TXA2) (AID 2283282).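 Also: actives reduce bound radioligand signal relative to DMSO baseline.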 An outline of the steps: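 Filter scintillation counting of bound radioligand, human platelet protein, 1 h exposure. Single-concentration duplicates (25 uM) first, concentration-response follow-up for actives. Binding loss scored against DMSO baseline.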
human Thromboxane A2 Receptor (TXA2), TBXA2R (gene 6915), sequence (P21731 whole entry, looked up): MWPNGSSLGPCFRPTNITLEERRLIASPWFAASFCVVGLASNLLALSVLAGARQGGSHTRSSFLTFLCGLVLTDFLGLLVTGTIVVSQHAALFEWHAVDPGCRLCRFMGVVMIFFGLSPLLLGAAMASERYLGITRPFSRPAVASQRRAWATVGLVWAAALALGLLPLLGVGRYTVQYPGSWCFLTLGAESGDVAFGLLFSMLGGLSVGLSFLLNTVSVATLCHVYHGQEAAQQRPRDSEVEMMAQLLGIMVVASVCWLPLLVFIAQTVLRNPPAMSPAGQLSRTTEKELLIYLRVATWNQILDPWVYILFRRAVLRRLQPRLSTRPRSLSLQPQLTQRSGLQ

The test system of assay [9] is rabbit Platelet Activating Factor Receptor (PAF), gene 100354046. The experiment in a line: NVS_GPCR_rabPAF: NovaScreen (NVS) G Protein-Coupled Receptor Assay for rabbit Platelet Activating Factor Receptor (PAF) (AID 2283287). The gist of the method:
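Rabbit platelet membrane preparation; radioligand displacement read by filter-based scintillation counting 1 h after dosing, loss of signal versus DMSO. Primary screen in duplicate at 25 uM, actives followed up in concentration series.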

Assay [10] concerns the target human Orphanin, Opioid Related Nociceptin Receptor 1 (ORL1), OPRL1 (gene 4987) (UniProt P41146). The experiment in a line: NVS_GPCR_hORL1: NovaScreen (NVS) G Protein-Coupled Receptor Assay for human Orphanin, Opioid Related Nociceptin Receptor 1 (ORL1) (AID 2283283). The gist of the method:
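Filter-based radioligand displacement with receptor extracted from HEK293 cells, read 1 hour after dosing by scintillation counting. Duplicate single-point screen at 25 uM; qualifying chemicals then run in concentration-response to 50 uM, analysed relative to DMSO.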

mouse Cholecystokinin, CCK1 Receptor (CCKA), Cckar (gene 12425), sequence (O08786 whole entry, looked up): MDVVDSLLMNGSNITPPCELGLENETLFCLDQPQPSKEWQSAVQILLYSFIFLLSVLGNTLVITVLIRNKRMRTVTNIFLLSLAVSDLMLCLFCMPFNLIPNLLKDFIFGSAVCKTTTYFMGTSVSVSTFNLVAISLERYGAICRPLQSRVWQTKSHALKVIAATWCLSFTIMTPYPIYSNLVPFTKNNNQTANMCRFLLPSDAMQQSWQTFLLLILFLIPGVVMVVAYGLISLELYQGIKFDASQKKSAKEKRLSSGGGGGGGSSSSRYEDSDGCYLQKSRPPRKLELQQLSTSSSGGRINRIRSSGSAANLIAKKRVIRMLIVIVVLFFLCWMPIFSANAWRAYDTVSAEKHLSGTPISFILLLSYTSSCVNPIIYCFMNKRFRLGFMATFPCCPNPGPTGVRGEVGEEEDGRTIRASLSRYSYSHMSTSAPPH
human Vasopressin 1A Receptor (V1A), AVPR1A (gene 552), sequence (P37288 whole entry, looked up): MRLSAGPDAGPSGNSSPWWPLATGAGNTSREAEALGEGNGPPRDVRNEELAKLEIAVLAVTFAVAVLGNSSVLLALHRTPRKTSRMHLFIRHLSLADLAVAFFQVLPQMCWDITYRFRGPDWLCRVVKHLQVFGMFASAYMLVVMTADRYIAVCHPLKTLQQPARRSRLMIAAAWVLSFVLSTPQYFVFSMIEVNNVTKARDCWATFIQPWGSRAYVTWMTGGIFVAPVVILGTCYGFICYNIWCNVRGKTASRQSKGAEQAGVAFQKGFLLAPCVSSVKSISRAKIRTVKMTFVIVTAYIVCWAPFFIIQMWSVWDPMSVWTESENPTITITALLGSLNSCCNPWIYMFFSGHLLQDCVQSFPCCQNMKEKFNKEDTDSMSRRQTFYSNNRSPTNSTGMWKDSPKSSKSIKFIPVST
human Orphanin, Opioid Related Nociceptin Receptor 1 (ORL1), OPRL1 (gene 4987), sequence (P41146 whole entry, looked up): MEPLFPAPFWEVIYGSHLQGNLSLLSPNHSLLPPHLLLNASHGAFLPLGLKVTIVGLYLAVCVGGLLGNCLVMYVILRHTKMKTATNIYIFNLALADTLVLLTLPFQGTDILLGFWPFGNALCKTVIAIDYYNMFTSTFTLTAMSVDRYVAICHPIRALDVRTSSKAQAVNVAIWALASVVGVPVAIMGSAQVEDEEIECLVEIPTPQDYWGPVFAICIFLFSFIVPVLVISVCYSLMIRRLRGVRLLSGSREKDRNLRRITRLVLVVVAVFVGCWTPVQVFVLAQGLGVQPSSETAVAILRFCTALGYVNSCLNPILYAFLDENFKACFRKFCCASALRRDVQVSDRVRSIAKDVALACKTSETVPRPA
human Opioid Receptor Delta 1 (Opiate D1), OPRD1 (gene 4985), sequence (P41143 whole entry, looked up): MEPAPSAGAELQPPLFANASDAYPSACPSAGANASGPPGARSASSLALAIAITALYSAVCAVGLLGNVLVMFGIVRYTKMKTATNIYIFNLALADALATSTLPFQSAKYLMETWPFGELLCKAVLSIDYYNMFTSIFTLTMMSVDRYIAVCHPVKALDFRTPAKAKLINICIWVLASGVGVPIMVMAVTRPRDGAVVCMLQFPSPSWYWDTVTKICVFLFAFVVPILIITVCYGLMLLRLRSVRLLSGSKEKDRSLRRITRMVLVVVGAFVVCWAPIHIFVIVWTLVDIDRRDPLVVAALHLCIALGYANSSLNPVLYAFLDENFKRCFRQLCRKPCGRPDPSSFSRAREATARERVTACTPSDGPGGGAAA
human Purinergic Receptor P2Y, P2RY1 (gene 5028), sequence (P47900 whole entry, looked up): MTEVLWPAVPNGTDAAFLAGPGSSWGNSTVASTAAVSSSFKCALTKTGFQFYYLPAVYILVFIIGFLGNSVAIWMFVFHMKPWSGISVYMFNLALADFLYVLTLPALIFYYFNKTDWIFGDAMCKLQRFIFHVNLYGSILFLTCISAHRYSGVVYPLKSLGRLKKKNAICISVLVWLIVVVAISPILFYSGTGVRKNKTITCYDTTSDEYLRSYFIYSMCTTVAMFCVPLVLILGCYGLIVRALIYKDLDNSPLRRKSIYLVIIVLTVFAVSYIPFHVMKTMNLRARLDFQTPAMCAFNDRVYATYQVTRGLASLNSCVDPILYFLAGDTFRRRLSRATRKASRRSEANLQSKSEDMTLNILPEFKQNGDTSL

On to `CN(C)C(=O)NC1(c2ccccc2)CCN(CC[C@@]2(c3ccc(F)c(F)c3)CN(C(=O)c3ccccc3)CCO2)CC1`, for which the results for the AC50 in assay [1] and in assay [2] were 12.8 µM (active) and 16.7 µM (active), respectively.
In the case of `O=C(NS(=O)(=O)/C=C/c1cccs1)c1ccc(F)cc1Br`, the AC50 (in general, the concentration giving half of the maximal activity seen) in [1] was 22.6 µM (active).
Consider `CC(COCC(C)OC(=O)c1ccccc1)OC(=O)c1ccccc1` (stereo unspecified), for which the call in assay [3] and in assay [2] was inactive.
Regarding `NC(=Nc1ccccc1)Nc1ccccc1`, the call in assay [4] was inactive.
For `CC(C)(C)c1ccccc1`, the call in assay [5] was inactive.
Consider `S=c1[nH]c2ccccc2s1`, for which, in assay [2], the outcome was inactive.
On to `Nc1nc(=S)c2[nH]cnc2[nH]1`, for which the result in [5] was inactive.
For the compound `CN(C)C(=O)NC1(c2ccccc2)CCN(CCC[C@]2(c3ccc(Cl)c(Cl)c3)CCCN(C(=O)c3ccccc3)C2)CC1`, in assay [6], the outcome was inactive. Besides, the AC50 in [2] was 2.57 µM (active); in [4], 6.25 µM (active).
In the case of `Oc1ccc(O)cc1`, in assay [7], the call was inactive.
Take `Cc1ccc(C(C)(C)C)c(O)c1`: in [4], the call was inactive.
As to `CN(C)CCCN1c2ccccc2Sc2ccc(Cl)cc21`, the AC50 in assay [1] was 21.8 µM (active); in assay [5], 8.89 µM (active).
Take `CCc1cc(C2=C(C(=O)O)N(c3ccccc3C(F)(F)F)S(=O)(=O)c3ccccc32)cc2c1OCO2`: the AC50 in assay [8] is 3.08 µM (active); in assay [1], 16.6 µM (active); in assay [9], 4.11 µM (active).
On to `C#CC(O)C(CC)CCCC` (stereo unspecified), for which, in assay [10], the compound was classed as inactive.
On to `CO[C@@H]1COCC[C@@H]1N[C@@H]1CC[C@@](C(=O)N2CCc3ncc(C(F)(F)F)cc3C2)(C(C)C)C1`, for which the result in assay [7] was inactive.
Take `CCC(C)N(C)C(=O)c1cc2ccccc2c(-c2ccccc2Cl)n1` (stereo unspecified): the AC50 is 1 µM (active) in assay [8], 10.8 µM (active) in [1] and 7.29 µM (active) in assay [9]. The call in assay [7] was inactive.
In the case of `CCCCCCC(CCCCCCCCCCC(=O)OCC(COC(C)=O)OC(C)=O)OC(C)=O` (stereo unspecified), the half-maximal activity concentration (AC50) in [8] was 4.54 µM (active).
Turning to `O=Cc1ccccc1C=O`, the AC50 in assay [8] was 16.7 µM (active); in assay [10], 25 µM (active).
Take `C=CCc1ccc(OC)c(OC)c1`: in [2], the compound was called inactive.
In the case of `CCc1nc(N)nc(N)c1-c1ccc(Cl)cc1`, the values for the AC50 in assay [2] and in assay [4] were 7.09 µM (active) and 8.12 µM (active), respectively.
